# Experimental data from the supplement of paper PMC8728848.
# This is one part of a sample in which the strongest signals are shown more often than they occur.
# Assays:
# Assay in all cases: glycan array binding signal (z-score within array); higher = stronger binding
# Settings in all cases: glycan notation: IUPAC condensed, linker removed
# [1] = target: Fuc(a1-2)Gal(b1-3)GalNAc(b1-3)Gal(a1-4)Gal(b1-4)Glc
# Outline: (§1)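 Arrays were curated from the Consortium for Functional Glycomics database, 3228 in total, and kept only where the protein sequence was available. Binding is expressed as a within-array Z-score. This score was averaged across arrays of the same protein sequence at different concentrations or buffers and across linkers, and negative values can be read as non-binding.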
# [2] = target: Fuc(a1-2)Gal(b1-3)GlcNAc(b1-3)Gal(b1-4)Glc
# Outline: as §1
# Fuc(a1-2)Gal(b1-4)GlcNAc = target: Fuc(a1-2)Gal(b1-4)GlcNAc
# Outline: as §1
# [3] = target: Fuc(a1-2)Gal(b1-4)GlcNAc(b1-6)GalNAc
# Outline: as §1
# [4] = target: Fuc(a1-2)Gal(b1-4)[Fuc(a1-3)]GlcNAc(b1-2)Man(a1-3)[Fuc(a1-2)Gal(b1-4)[Fuc(a1-3)]GlcNAc(b1-2)Man(a1-6)]Man(b1-4)GlcNAc(b1-4)GlcNAc
# Outline: as §1
# [5] = target: Fuc(a1-2)Gal6S(b1-3)GlcNAc6S
# Outline: as §1
# [6] = target: Fuc(a1-2)[GalNAc(a1-3)]Gal(b1-3)GlcNAc
# Outline: as §1
# [7] = target: Fuc(a1-2)[GalNAc(a1-3)]Gal(b1-3)GlcNAc(b1-6)GalNAc
# Outline: as §1
# [8] = target: Fuc(a1-2)[GalNAc(a1-3)]Gal(b1-4)[Fuc(a1-3)]GlcNAc(b1-3)GalNAc
# Outline: as §1
# Gal(a1-3)Gal(b1-3)GlcNAc = target: Gal(a1-3)Gal(b1-3)GlcNAc
# Outline: as §1
# [9] = target: Gal(b1-3)[GlcNAc(b1-6)]GalNAc
# Outline: as §1
# [10] = target: Gal(b1-4)GlcNAc(a1-6)Gal(b1-4)GlcNAc
# Outline: as §1
# [11] = target: Gal(b1-4)GlcNAc(b1-2)Man(a1-3)[Man(a1-6)]Man(b1-4)GlcNAc(b1-4)GlcNAc
# Outline: as §1
# [12] = target: Gal(b1-4)GlcNAc(b1-2)[Gal(b1-4)GlcNAc(b1-6)]Man(a1-6)[GlcNAc(b1-4)][Gal(b1-4)GlcNAc(b1-2)Man(a1-3)]Man(b1-4)GlcNAc(b1-4)GlcNAc
# Outline: as §1
# [13] = target: Gal(b1-4)GlcNAc(b1-3)Gal(b1-3)GalNAc
# Outline: as §1
# [14] = target: Gal(b1-4)GlcNAc(b1-3)Gal(b1-4)GlcNAc(b1-3)Gal(b1-4)GlcNAc(b1-3)Gal(b1-4)GlcNAc(b1-3)Gal(b1-4)GlcNAc(b1-2)Man(a1-3)[Gal(b1-4)GlcNAc(b1-3)Gal(b1-4)GlcNAc(b1-3)Gal(b1-4)GlcNAc(b1-3)Gal(b1-4)GlcNAc(b1-3)Gal(b1-4)GlcNAc(b1-2)Man(a1-6)]Man(b1-4)GlcNAc(b1-4)GlcNAc
# Outline: as §1
# [15] = target: Gal(b1-4)GlcNAc(b1-3)Gal(b1-4)[Fuc(a1-3)GlcNAc(b1-6)]Gal(b1-4)Glc
# Outline: as §1
# [16] = target: Gal(b1-4)GlcNAc(b1-3)[Gal(b1-4)GlcNAc(b1-6)]GalNAc
# Outline: as §1
# Gal(b1-4)GlcNAc6P = target: Gal(b1-4)GlcNAc6P
# Outline: as §1
# Gal6S(b1-3)GlcNAc6S = target: Gal6S(b1-3)GlcNAc6S
# Outline: as §1
# Gal6S(b1-4)GlcNAc6S = target: Gal6S(b1-4)GlcNAc6S
# Outline: as §1
# GalNAc(b1-4)Gal(b1-4)Glc = target: GalNAc(b1-4)Gal(b1-4)Glc
# Outline: as §1
# GalNAc3S(b1-4)GlcNAc3S = target: GalNAc3S(b1-4)GlcNAc3S
# Outline: as §1
# [17] = target: GlcNAc(b1-3)Gal(b1-4)GlcNAc(b1-3)Gal(b1-4)GlcNAc(b1-3)Gal(b1-4)GlcNAc(b1-2)Man(a1-3)[GlcNAc(b1-3)Gal(b1-4)GlcNAc(b1-3)Gal(b1-4)GlcNAc(b1-3)Gal(b1-4)GlcNAc(b1-2)Man(a1-6)]Man(b1-4)GlcNAc(b1-4)GlcNAc
# Outline: as §1
# [18] = target: GlcNAc(b1-3)[GlcNAc(b1-6)]Gal(b1-4)GlcNAc
# Outline: as §1
# Neu5Ac(a2-3)Gal = target: Neu5Ac(a2-3)Gal
# Outline: as §1
# [19] = target: Neu5Ac(a2-3)Gal(b1-4)GlcNAc(b1-6)[Neu5Ac(a2-3)Gal(b1-3)]GalNAc
# Outline: as §1
# [20] = target: Neu5Ac(a2-3)Gal(b1-4)GlcNAc6S
# Outline: as §1
# [21] = target: Neu5Ac(a2-3)Gal6S(b1-4)GlcNAc
# Outline: as §1
# [22] = target: Neu5Ac(a2-3)[Neu5Ac(a2-6)]GalNAc
# Outline: as §1
# [23] = target: Neu5Ac(a2-6)Gal(b1-4)GlcNAc(b1-2)Man(a1-3)[Gal(b1-4)GlcNAc(b1-2)Man(a1-6)]Man(b1-4)GlcNAc(b1-4)GlcNAc
# Outline: as §1
# [24] = target: Neu5Ac(a2-6)Gal(b1-4)GlcNAc(b1-3)Gal(b1-4)GlcNAc(b1-3)GalNAc
# Outline: as §1
# [25] = target: Neu5Ac(a2-6)GalNAc(b1-4)GlcNAc6S
# Outline: as §1
# Neu5Ac(a2-8)Neu5Ac = target: Neu5Ac(a2-8)Neu5Ac
# Outline: as §1
# [26] = target: Neu5Ac(a2-8)Neu5Ac(a2-3)[Gal(b1-3)GalNAc(b1-4)]Gal(b1-4)Glc
# Outline: as §1
# [27] = target: Neu5Gc(a2-3)Gal(b1-3)GlcNAc
# Outline: as §1
# Neu5Gc(a2-6)GalNAc = target: Neu5Gc(a2-6)GalNAc
# Outline: as §1
# [28] = target: Neu5Gc(b2-6)Gal(b1-4)GlcNAc
# Outline: as §1
binder,measurement,setting,value
"Siglec-7-SA-PE-180 (Homo sapiens), Q9Y286 (protein) MLLLLLLPLLWGRERVEGQKSNRKDYSLTMQSSVTVQEGMCVHVRCSFSYPVDSQTDSDPVHGYWFRAGNDISWKAPVATNNPAWAVQEETRDRFHLLGDPQTKNCTLSIRDARMSDAGRYFFRMEKGNIKWNYKYDQLSVNVTALTHRPNILIPGTLESGCFQNLTCSVPWACEQGTPPMISWMGTSVSPLHPSTTRSSVLTLIPQPQHHGTSLTCQVTLPGAGVTTNRTIQLNVSYPPQNLTVTVFQGEGTASTALGNSSSLSVLEGQSLRLVCAVDSNPPARLSWTWRSLTLYPSQPSNPLVLELQVHLGDEGEFTCRAQNSLGSQHVSLNLSLQQEYTGKMRPVSGVLLGAVGGAGATALVFLSFCVIFIVVRSCRKKSARPAADVGDIGMKDANTIRGSASQGNLTESWADDNPRHHGLAAHSSGEEREIQYAPLSFHKGEPQDLSGQEATNNEYSEIKIPK",glycan array binding signal (z-score),[1],-0.254
same,glycan array binding signal (z-score),[2],-0.174
same,glycan array binding signal (z-score),Fuc(a1-2)Gal(b1-4)GlcNAc,-0.302
same,glycan array binding signal (z-score),[3],-0.066
same,glycan array binding signal (z-score),[4],-0.133
same,glycan array binding signal (z-score),[5],2.66
same,glycan array binding signal (z-score),[6],-0.313
same,glycan array binding signal (z-score),[7],-0.099
same,glycan array binding signal (z-score),[8],10.7
same,glycan array binding signal (z-score),Gal(a1-3)Gal(b1-3)GlcNAc,-0.363
same,glycan array binding signal (z-score),[9],-0.225
same,glycan array binding signal (z-score),[10],-0.267
same,glycan array binding signal (z-score),[11],0.048
same,glycan array binding signal (z-score),[12],-0.412
same,glycan array binding signal (z-score),[13],-0.464
same,glycan array binding signal (z-score),[14],-0.144
same,glycan array binding signal (z-score),[15],-0.383
same,glycan array binding signal (z-score),[16],-0.453
same,glycan array binding signal (z-score),Gal(b1-4)GlcNAc6P,0.085
same,glycan array binding signal (z-score),Gal6S(b1-3)GlcNAc6S,2.28
same,glycan array binding signal (z-score),Gal6S(b1-4)GlcNAc6S,2.43
same,glycan array binding signal (z-score),GalNAc(b1-4)Gal(b1-4)Glc,0.174
same,glycan array binding signal (z-score),GalNAc3S(b1-4)GlcNAc3S,2.05
same,glycan array binding signal (z-score),[17],0.059
same,glycan array binding signal (z-score),[18],-0.346
same,glycan array binding signal (z-score),Neu5Ac(a2-3)Gal,2.25
same,glycan array binding signal (z-score),[19],-0.035
same,glycan array binding signal (z-score),[20],4.5
same,glycan array binding signal (z-score),[21],2.67
same,glycan array binding signal (z-score),[22],3.03
same,glycan array binding signal (z-score),[23],-0.303
same,glycan array binding signal (z-score),[24],-0.587
same,glycan array binding signal (z-score),[25],0.866
same,glycan array binding signal (z-score),Neu5Ac(a2-8)Neu5Ac,2.11
same,glycan array binding signal (z-score),[26],-0.067
same,glycan array binding signal (z-score),[27],-0.155
same,glycan array binding signal (z-score),Neu5Gc(a2-6)GalNAc,2.26
same,glycan array binding signal (z-score),[28],-0.05
